# Screening data (PubChem)
# FMDV inh: antivirals against foot and mouth disease virus; Potency, µM (titrated, usually from 57.9 µM), inactives show top-dose activity change, negative = inhibition, usual class: inhibitors; 1.2% of 410,000 active; FMDV antiviral cell-based qHTS; calls by dose curve; tested in HEK293T cells; further: read-out not given here; potency means the concentration at half of the fitted maximal effect; nearly all actives have a fitted effect of over 45% in size
# HCMV antiviral: inhibitors of human cytomegalovirus | 4.5% of 410,000 active | AID 1259415 | HFF cells, HCMV-luciferase reporter, 72 h; active compounds read low | activity change, negative = inhibition, % at 57.5 µM; in the data active means activity change below about -60%; inconclusive means no clear call, values can overlap the other calls; inactive means above about -39%
#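 HFF cells seeded 16 h at 37C, treated with compounds, infected with luciferase-reporter HCMV at MOI 1 PFU/cell; luciferase read at 72 h post infection, normalized to buffer-only and Salinomycin controls.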
# HCV inhibitor: HCV inhibition; Potency, µM (doses to about 41.8 µM), for the others: at the top dose activity change, negative = inhibition, most hits filed as inhibitors; Huh7.5.1 HCVcc-Cre infection, luciferase reporter, 44 h; 3.4% of 340,000 active; active means well fitted inhibition curve with a large enough effect; inconclusive means small, poorly fitted or top-dose-only effect, or another doubt; inactive means no such curve, though single readings can be large or run the other way; further: potency means the concentration at half of the fitted maximal effect
#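 Luciferase read-out (15 sec integration) after a 15 min room-temperature substrate step quantifies HCVcc-Cre infection. Cells, 1,000 per well, had compound added 4 h post-plating, then virus at ~0.5 moi, and were cultured 44 h.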
# Vaccinia Venus: vaccinia inhibition (Venus reporter). Vaccinia virus Venus reporter expression, fluorescence. Potency, µM (titrated, usually from 36.5 µM), without a hit: at the top dose activity change, negative = inhibition, usual class: inhibitors. 0.46% of 330,000 active. AID 720580; calls by dose curve; tested in A549 cells; further: potency means the concentration at half of the fitted maximal effect; nearly all actives have a fitted effect of over 30% in size
# Vaccinia mCherry: vaccinia inhibition (mCherry reporter); Potency, µM (series often up to 36.5 µM), inactives show at the highest dose activity change, negative = inhibition, actives largely listed as inhibitors; Vaccinia virus mCherry reporter infection, fluorescence; 0.63% of 310,000 active; AID 720579; calls by dose curve; tested in A549 cells; further: potency means the concentration at half of the fitted maximal effect; nearly all actives have a fitted effect of over 35% in size
# Active calls of the source: *; i = inactive; ? = inconclusive; . = not tested or not shown; ! = not active in a repeat; [ ] = remark or other dose. This is a sample that favours compounds with a hit; in the whole collection about 7.3% have one here. On the % scale 0 is the no-effect control and ±100 the full control effect.
SMILES,FMDV inh,HCMV antiviral,HCV inhibitor,Vaccinia Venus,Vaccinia mCherry
COc1ccccc1C1=NNC(=Nc2cccc(S(=O)(=O)N(C)C)c2)SC1,?,-80.3*,12.6µM*,-13.3%,?
O=[N+]([O-])c1ccc(Cl)c(S(=O)(=O)Nc2ccc(-c3ccc(N4CCCC4)nn3)cc2)c1,36.6%,-64.3*,8.6%,-29.8%,i
Cc1nc2c(ccc3c2ccc2nc(C)sc23)s1,25.9%,86.4,12.8%,-6.1%,.
COc1ccccc1NC(=O)CSc1nc2sc(C)c(C)c2c(=O)n1C,-22.0%,10.2,10µM*,10.0%,-1.4%
COc1ccc(C(=O)N/N=C\c2ccoc2)cc1,70.0%,26.4,24.2%,.,.
O=C(c1cnn(-c2nccc(-c3ccccc3C(F)(F)F)n2)c1C1CC1)N1CCN(CCO)CC1,-7.0%,.,.,3.1%,-7.9%
Cc1ccc(-c2cc(C(=O)N3CCN(S(=O)(=O)c4ccc(Br)s4)CC3)[nH]n2)cc1C,-12.7%,?,.,-29.2%,-14.9%
O=C1Nc2ccccc2/C1=N/N=C/c1ccc(-c2ccc([N+](=O)[O-])cc2)o1,0.4%,-82.6*,1.9%,.,.
COc1ccc(C(CNC(=O)c2oc3ccc(F)cc3c2C)N2CCCCC2)cc1 (configuration not stated),?,-19.9,11.2µM*,.,.
Cc1ccsc1C1C(C#N)=C(N)Oc2n[nH]c(C)c21 (configuration not stated),31.6µM*,-11.4,16.4%,-11.7%,-1.2%
Cn1ncc2c(N3CCN(c4ccc(Cl)c(Cl)c4)CC3)ncnc21,11.2µM*,-27.3,?,-16.1%,-26.6%
Cc1ccc(F)cc1NC(=O)COC(=O)c1ccc(S(C)(=O)=O)c([N+](=O)[O-])c1,.,.,.,-17.9%,-15.5%
C=CCc1cccc(CNc2cnc3ccccc3c2)c1O,-4.2%,-32.7,7.94µM*,.,.
CCc1cc2c(cc3c(=O)n(CC(=O)NC(C)C)nc(CC)n32)s1,-6.5%,-12.3,.,-11.3%,-14.1%
Cc1nc2cc(OC(=O)N(C)Cc3cccc(-c4ccncc4)c3)ccc2s1,28.2µM*,.,.,-17.4%,12.2%
O=C(COc1cccc(C(F)(F)F)c1)Nc1ccc(S(=O)(=O)N2CCCC2)cc1,?,17.5,11.2µM*,.,.
CN(CC(=O)Nc1ccc(Cl)cc1)C(=O)c1cccc(S(=O)(=O)N2CCN(Cc3ccccc3)CC2)c1,22.4µM*,-72.8*,11.2µM*,-23.8%,-13.4%
COc1ccc(C2=CC(=O)N(Nc3ccccc3)C2=O)cc1,?,-8.7,16.1%,-9.2%,-9.3%
O=C(C1CCN(S(=O)(=O)c2cccnc2)CC1)N1CCN(c2ccccc2Cl)CC1,?,-2.1,-4.5%,-18.1%,.
COc1ccccc1CNc1ccnc(-c2ccc(N(C)C)cc2)n1,0.0%,.,.,.,.
Cc1ccc(NC(CC(=O)c2ccccc2)c2ccc(F)cc2)cc1 (configuration not stated),16.8%,-26.3,7.6%,.,.
Cc1ccc(-c2nnc(SCC(=O)c3ccc(Cl)cc3)n2-c2ccccc2)cc1,-0.4%,62.8,.,-28.4%,-4.8%
CCOC(=O)c1sc(NC(=O)CN2C(=O)NC3(CC(C)CC(C)(C)C3)C2=O)cc1C (configuration not stated),-17.3%,-11.2,11.2µM*,?,?
Cc1ccc2c(c1)c1c(n2C)C(C(N)=O)CCC1 (configuration not stated),-17.6%,-13.0,?,.,.
CC(=O)N1CCc2cc(Br)cc(S(=O)(=O)NCCc3cccc(C)c3)c21,49.1%,-16.1,.,1.6%,4.8%
SMILES,FMDV inh,HCMV antiviral,HCV inhibitor,Vaccinia Venus,Vaccinia mCherry
Cc1nnc(SCC(=O)Nc2ccc3c(c2)OCO3)o1,-3.8%,-60.0*,-0.7%,2.4%,-10.4%
COC(=O)CN1C(=O)CSc2ccc(S(=O)(=O)Nc3cccc(Cl)c3C)cc21,9.8%,-20.1,.,-12.3%,-8.5%
COC(=O)/C=C1\N/C(=N\c2nc(C)cc(C)n2)N(c2ccc(C)c(C)c2)C1=O,25.1µM*,43.6,-5.0%,?,?
Cc1noc(C)c1C(=O)N1CCC2(CC1)CN(Cc1cc(C(F)(F)F)cc(C(F)(F)F)c1)C2,-4.8%,.,.,.,.
C[C@H]1CN(S(=O)(=O)C(C)(C)C)[C@@H](CCO)/C1=C\c1ccccc1,.,11.2,.,.,.
COc1ccccc1CNC(=O)C1CCN(S(=O)(=O)c2cccc3nonc23)CC1,-4.2%,-19.0,?,-16.6%,-7.2%
CCn1nc(C)c(CNC(=O)c2cc(COc3ccccc3SC)on2)c1C,?,-64.3*,12.6µM*,-9.6%,-13.4%
CCOc1ccc(C(=O)NC2CC(=O)N(c3ccc(C)cc3)C2)cc1OCC (configuration not stated),-10.5%,-21.0,.,-5.3%[7.34 µM],-8.0%[7.34 µM]
